Results reported in the supplement of paper PMC10477191.
± gives the standard deviation of the averaged measurements.

The compounds below were run on Drosophila virilis antennal basiconic sensillum AB4 (assay: odor-evoked OSN spike response (post minus pre-stimulus); higher = stronger neuronal excitation). Conditions: odor dilution: 10^-4.
Method: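 Single sensillum recordings from antennal basiconic sensilla of D. virilis. A 500 ms pulse of odorant (10^-4 in mineral oil or DMSO) was delivered; the response is the change in spike frequency between the 1 s pre- and post-stimulus windows (spikes/s).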

| Compound | odor-evoked OSN spike response [spikes/s] |
| --- | --- |
| C[C@H]1CCC[C@@]2(C)CCCC[C@]12O [geosmin] | 102 ± 21 |
